# Compound activity deposited in PubChem by National Center for Advancing Translational Sciences (NCATS).
# This is a sample that favours compounds with a hit; in the whole collection about 7.7% have one here.
# RE007 growth inh – qHTS Assay for Inhibitors of the HIV-1 protein Vpr; S. pombe RE007 Vpr strain, BacTiter-Glo ATP luminescence, 24 h; Potency, µM (doses to about 92.2 µM), for the others: top-dose activity change, negative = less growth, most hits filed as inhibitors; 360,000 compounds, 0.21% hits; AID 651644, 2012; active = well fitted falling curve with a large enough effect; inconclusive = small, poorly fitted or top-dose-only effect; inactive = no such curve, though single readings can be large or run the other way; also: potency is read from the fitted curve at half-maximal effect; nearly all actives have a fitted effect of over 50% in size
#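 Fission yeast strain RE007, carrying one chromosomally integrated HIV-1 vpr copy, was seeded at OD 0.01 in PMG+AL medium with 23 nL pinned compound. After 24 h at 30 °C and 99% humidity, viability was read by BacTiter-Glo luminescence.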
# TbPYK inhibitor – qHTS of Trypanosoma Brucei Inhibitors. pyruvate kinase (Trypanosoma brucei), Q57TT1. 410,000 compounds, 0.12% hits. Potency, µM (titrated, usually from 76.8 µM), without a hit: at the highest dose activity, negative = inhibition, usual class: inhibitors. TbPYK enzyme, Kinase-Glo Plus ATP luminescence, 45 min; also: potency is read from the fitted curve at half-maximal effect; nearly all actives have a fitted effect of over 50% in size
#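 Readout: single end-point luminescence (Kinase-Glo Plus, 10 min). Reaction conditions were TbPYK/substrate plus 130 uM ADP, 45 min at RT, pH 7.2 TEA buffer. No-enzyme wells served as controls, and data were normalized before concentration-response fitting.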
# FMDV antiviral – High Throughput Screening for Foot and Mouth Disease Virus Antivirals | FMDV antiviral cell-based qHTS | Potency, µM (series often up to 57.9 µM), inactives show at the top dose activity change, negative = inhibition, most hits filed as inhibitors | 410,000 compounds, 1.2% hits; calls by dose curve; tested in HEK293T cells; also: read-out not given here; potency is read from the fitted curve at half-maximal effect; nearly all actives have a fitted effect of over 45% in size
# HCMV antiviral – qHTS Assay for inhibitors of the human cytomegalovirus (HCMV); HFF cells, HCMV-luciferase reporter, 72 h; active compounds read low; activity change, negative = inhibition, % at 57.5 µM; 410,000 compounds, 4.5% hits; in the data active = activity change below about -60%; inconclusive = no clear call, values can overlap the other calls; inactive = above about -39%
#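 Steps: HFFs plated, 16 h 37C; compounds added; HCMV-luciferase added to MOI 1 PFU/cell; 72 h 37C; OneGlo reagent, 5 min room temperature; luminescence read, normalized to controls.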
# Sm TGR block – qHTS Assay for the Inhibitors of Schistosoma Mansoni Peroxiredoxins; Schistosoma mansoni thioredoxin glutathione reductase (TGR), Q962Y6; purified TGR, DTNB reduction, TNB absorbance 405 nm; Potency, µM (top dose mostly 114 µM), for the others: top-dose activity change, negative = inhibition, hits mostly inhibitors; 360,000 compounds, 3% hits; also: potency is read from the fitted curve at half-maximal effect; nearly all actives have a fitted effect of over 60% in size
#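 First, TGR (20 nM dispensed) and NADPH were mixed with compound. Second, a 15 min room-temperature incubation followed. Third, further NADPH and then DTNB were added to start the reaction. Finally, TNB absorbance was monitored kinetically.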
# Giardia FBPA inh – qHTS Assay for Inhibitors of Fructose-1,6-bisphosphate Aldolase from Giardia Lamblia. purified Giardia FBPA. Potency, µM (doses to about 59.6 µM), for inactives: top-dose activity, negative = inhibition, usual class: inhibitors. 290,000 compounds, 0.71% hits. AID 2451, 2010; also: potency is read from the fitted curve at half-maximal effect; nearly all actives have a fitted effect of over 55% in size
# Target sequence (A8B2U2 whole entry, looked up): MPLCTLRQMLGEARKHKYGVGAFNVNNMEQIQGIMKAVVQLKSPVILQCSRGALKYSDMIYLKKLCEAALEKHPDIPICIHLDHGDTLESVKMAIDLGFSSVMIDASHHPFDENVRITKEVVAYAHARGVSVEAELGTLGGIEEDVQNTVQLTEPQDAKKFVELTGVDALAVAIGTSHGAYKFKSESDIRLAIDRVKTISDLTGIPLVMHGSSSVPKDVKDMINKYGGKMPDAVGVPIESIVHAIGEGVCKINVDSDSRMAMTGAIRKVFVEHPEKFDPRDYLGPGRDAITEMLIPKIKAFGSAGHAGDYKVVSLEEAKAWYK
#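 Giardia FBPA (40 nM reagent) was preincubated 10 min at RT with compound (up to 57.5 uM final), then substrate plus GAPDH/TPI/NAD/arsenate coupling system with diaphorase/resazurin was added; resorufin fluorescence (525/598 nm) was read after 20 min.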
# An asterisk follows results filed as active; ? = inconclusive; · = no result given. Unless noted, calls follow the shape of the dose curve; as a rule, active = well fitted curve in the direction sought with a large enough effect; inconclusive = small, poorly fitted or top-dose-only effect, or another doubt; inactive = no such curve, though single readings can be large; an effect the other way counts as inactive or inconclusive. % is scaled to controls: 0 for no effect and ±100 for the full control effect.
SMILES,RE007 growth inh,TbPYK inhibitor,FMDV antiviral,HCMV antiviral,Sm TGR block,Giardia FBPA inh
COc1cccc(C(=O)Nc2ccc3nc(SCCOc4ccccc4)sc3c2)c1,·,0.9%,0.0%,-22.7,-14.5%,·
CCSc1nnc(NC(=O)c2ccccn2)s1,11.2µM*,-11.8%,0.0%,9.9,1.3%,?
CN(C(=O)Cn1c(=O)n(CCC(=O)NCc2ccc3c(c2)OCO3)c(=O)c2sccc21)c1ccccc1,·,2.5%,18.9%,35.8,0.2%,·
CC(=O)N1c2ccc(S(=O)(=O)NCC3CCC(C(=O)Nc4cc(C)ccn4)CC3)cc2CC1C (configuration not stated),-9.2%,1.4%,?,-91.3*,6.2%,?
Cn1c(=O)n(C)c2cc([N+](=O)[O-])c(N3CCN(C(=O)c4ccccc4Cl)CC3)cc21,?,2.1%,·,-77.7*,13.5%,3.3%
O=C(NCCc1csc(-c2ccc(C(F)(F)F)cc2)n1)c1ccc(F)c(F)c1,·,6.8%,20µM*,-63.4*,6.4%,·
O=C(CCl)Nc1cn(-c2ccccc2)nc1-c1ccc(F)cc1,-11.2%,-0.1%,15.8µM*,-72.2*,31.6µM*,-3.1%
COc1ccc(NS(=O)(=O)c2cc(NC(=O)c3cccs3)ccc2N2CCCC2)cc1,2.1%,-5.7%,79.6%,-96.8*,-1.9%,1.3%
COc1ccc(Nc2cc3c(cn2)ncn3Cc2ccccc2)c(C)c1,·,·,·,-14.6,·,·
O=C(Nc1ccc(F)cc1)c1ccc(C(=O)N2CCCC(O)C2)cc1 (configuration not stated),9.9%,-4.3%,1.5%,-10.9,3.98µM*,·
Nc1sc2c(c1C(=O)NCCc1ccccc1)CCCC2,-12.7%,·,28.8%,18.0,·,·
COc1cc(=O)n2c(c1C(=O)N(C)Cc1nccs1)CCN(Cc1cc(C)cc(C)c1)CC2,·,·,-15.6%,·,·,·
Cc1ccc(C)c(C(C)NC(=O)CC#N)c1 (configuration not stated),5.7%,-1.2%,-10.4%,27.1,·,-0.3%
O=C(c1ccccn1)N1CCN(c2cccc(C(F)(F)F)c2)CC1,-26.8%,1.3%,6.6%,-38.1,8.0%,5.7%
CCC(=O)NC(c1cc(Cl)c2ccccc2c1O)C(C)C (configuration not stated),·,0.8%,0.0%,-34.9,2.8%,·
COc1cccc(CNC(=O)c2oc3c(c2C)-c2nn(Cc4cccc(Cl)c4)cc2CC3)c1OC,·,8.3%,-18.3%,46.4,8.1%,·
CC1=NN(c2nc(-c3ccc(C)cc3)cs2)C(=O)C1N=Nc1ccccc1O (configuration not stated),0.0%,-7.1%,-21.1%,-101.6*,0.5%,9.5%
Cc1ccc(NC(=S)NNc2ncc(C(F)(F)F)cc2Cl)cc1,5.9%,-6.0%,?,-25.8,6.1%,8.8%
CCOc1ccccc1CNC(=O)c1cc2n(n1)CCCN(Cc1ccc(C)cc1)C2=O,·,-1.4%,-15.9%,-15.4,9.4%,·
O=C(NC(=S)Nc1ccccc1O)c1cncc(Br)c1,-15.4%,-9.4%,31.5%,?,·,·
COc1ccc(N2C(=O)CC(N(C)CCc3ccc(OC)c(OC)c3)C2=O)cc1 (configuration not stated),22.4µM*,3.6%,4.1%,0.2,-1.0%,1.4%
CCCOc1ccc(NC(=O)CC2C(=O)Nc3ccccc3N2CC(=O)N2CCCC2)cc1 (configuration not stated),0.0%,1.5%,-10.8%,-60.4*,-10.3%,·
O=C(NCc1ccc(F)cc1)c1c(O)nc2ccccn2c1=O,·,-2.9%,-7.0%,-61.5*,6.9%,·
